Assay outcomes (PubChem BioAssay)
DT40 TDP1 CPT: qHTS for Inhibitors of human tyrosyl-DNA phosphodiesterase 1 (TDP1): qHTS in cells in presence of CPT. Potency, µM (doses to about 46.2 µM), inactives show top-dose activity change, negative = growth inhibition, hits mostly inhibitors. 420,000 compounds, 12% hits. chicken DT40 Tdp1-/-;hTDP1 cells + 20 nM CPT, ATP luminescence, 48 h; further: potency means the concentration at half of the fitted maximal effect; nearly all actives have a fitted effect of over 55% in size
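Chicken DT40 Tdp1-/- cells stably complemented with human TDP1 were seeded at 400 cells/well in medium containing 20 nM camptothecin, exposed to pin-transferred compounds, and grown at 37 °C for at least 48 hr. Viability was read as ATP luminescence.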
DT40 TDP1 no CPT: qHTS for Inhibitors of human tyrosyl-DNA phosphodiesterase 1 (TDP1): qHTS in cells in absence of CPT. DT40 Tdp1-/- hTDP1 cells, no CPT, ATP luminescence, 48 h. Potency, µM (highest dose often 46.2 µM), for inactives: top-dose activity change, negative = growth inhibition, actives largely listed as inhibitors. 420,000 compounds, 15% hits. AID 686978, 2013; further: potency means the concentration at half of the fitted maximal effect; nearly all actives have a fitted effect of over 55% in size
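Seeded 400 DT40-hTDP1 cells/well (vehicle DMSO, no 20 nM CPT); pinned compounds; ≥48 hr at 37 °C; CellTiter-Glo luminescence as viability measure.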
HT1080-NT tox: qHTS for induction of synthetic lethality in tumor cells producing 2HG: qHTS for the HT-1080-NT fibrosarcoma cell line; 360,000 compounds, 1.6% hits; Potency, µM (top dose mostly 46.1 µM), inactives show top-dose activity, negative = less viability, most hits filed as cytotoxic; HT-1080-NT fibrosarcoma viability, CellTiter-Glo ATP luminescence, 48 h;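 further: NT is the 2HG producing partner of a matched IDH1 knockdown line; potency means the concentration at half of the fitted maximal effect; 0% = DMSO-treated cells and -100% = media-only wells without cells; nearly all actives have a fitted effect of over 55% in size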
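Toxicity toward the 2HG-producing NT line was scored as %Activity, normalised to DMSO and no-cell wells, from CellTiter-Glo luminescence after 48 hours' treatment.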
ALOX12 inh: Primary qHTS assay for inhibitors of human arachidonate 12S-lipoxygenase (ALOX12): Round 2 | Polyunsaturated fatty acid lipoxygenase ALOX12 (Homo sapiens), P18054 | purified 12hLO, xylenol orange hydroperoxide absorbance | Potency, µM (doses to about 108 µM), inactives show at the highest dose activity change, negative = inhibition, hits mostly inhibitors | 580,000 compounds, 1.1% hits; further: potency means the concentration at half of the fitted maximal effect
Target sequence (P18054 whole entry, looked up): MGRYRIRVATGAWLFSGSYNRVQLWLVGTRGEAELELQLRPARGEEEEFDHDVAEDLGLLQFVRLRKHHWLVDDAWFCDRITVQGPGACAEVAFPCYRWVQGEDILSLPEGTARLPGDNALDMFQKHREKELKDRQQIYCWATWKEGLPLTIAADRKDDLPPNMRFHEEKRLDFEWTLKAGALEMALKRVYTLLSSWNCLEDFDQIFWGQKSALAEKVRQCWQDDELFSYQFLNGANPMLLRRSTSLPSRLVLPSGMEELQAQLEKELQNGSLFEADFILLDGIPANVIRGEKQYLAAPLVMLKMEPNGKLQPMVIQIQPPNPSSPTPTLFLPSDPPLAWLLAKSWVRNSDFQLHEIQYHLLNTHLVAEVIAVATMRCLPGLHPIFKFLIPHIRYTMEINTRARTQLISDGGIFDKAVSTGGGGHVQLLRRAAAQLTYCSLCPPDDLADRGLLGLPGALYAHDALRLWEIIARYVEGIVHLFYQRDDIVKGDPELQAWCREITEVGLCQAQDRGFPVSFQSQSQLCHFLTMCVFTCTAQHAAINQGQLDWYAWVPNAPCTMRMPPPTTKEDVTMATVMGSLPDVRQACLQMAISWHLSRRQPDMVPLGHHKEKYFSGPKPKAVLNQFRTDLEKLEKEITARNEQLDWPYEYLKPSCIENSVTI
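Purified human 12hLO (150 nM final) in 25 mM Hepes, 0.01% Triton X-100, pH 7.0 was preincubated 15 min at room temperature with compound. Then 40 uM arachidonic acid was added, 30 min. Hydroperoxide was read by Fe-XO absorbance ratio 573/405 nm.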
IL-1B inflam inh: qHTS for Inhibitors of Inflammasome Signaling: IL-1-beta AlphaLISA Primary Screen; THP-1 LPS/ATP IL-1B secretion, AlphaLISA, 16 h; hits give low values; activity change, % at 57.5 µM; 360,000 compounds, 4.7% hits; AID 743279, 2014; in the data active means activity change below about -50%; inconclusive means mostly about -30% to -49%
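THP-1 cells pretreated 1 hr with compounds (up to 57.5 uM final), then stimulated with LPS (250 ng/mL final) plus ATP (1.25 mM final); secreted IL-1B measured by AlphaLISA after 16 hr, decreased signal indicating inhibition.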
HT1080 IDH1KD tx: qHTS for induction of synthetic lethality in tumor cells producing 2HG: qHTS for the HT-1080-IDH1KD cell line; HT-1080 IDH1 knockdown viability, ATP luminescence, 48 h; Potency, µM (titrated, usually from 46.1 µM), inactives show at the top dose activity, negative = toxicity, hits mostly cytotoxic; 360,000 compounds, 2% hits;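 further: potency means the concentration at half of the fitted maximal effect; 0% = DMSO wells and -100% = cell-free medium wells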
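Cytotoxicity counter-line: IDH1KD HT-1080, 48 h, CellTiter-Glo. Curves classed by r2, magnitude and activity.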
An asterisk follows results filed as active; ? = inconclusive; . = not tested or not shown; [ ] = dose if it differs, or a comment. The entries come from a sample that favours hits as a whole. Unless noted, the call rests on the fitted dose curve; in most records, active means well fitted curve in the direction sought with a large enough effect; inconclusive means small, poorly fitted or top-dose-only effect, or another doubt; inactive means no such curve, though single readings can be large; an effect the other way counts as inactive or inconclusive. Unless noted, on the % scale 0 is the no-effect control and ±100 the full control effect.

SMILES	DT40 TDP1 CPT	DT40 TDP1 no CPT	HT1080-NT tox	ALOX12 inh	IL-1B inflam inh	HT1080 IDH1KD tx
Cc1cc(NC(=O)c2cnn3c(C(F)(F)F)cc(-c4ccccc4)nc23)no1	13µM*	23µM*	0%	-5%[57.4 µM]	-69*	0%
CC(C)Oc1ccc(C(=O)OCC(=O)NC2CCCCCC2)cc1	?	16µM*	-6%	22%	18	-9%
COc1ccc(C(=O)COC(=O)c2cc(C)nc3c(C)cccc23)cc1	.	.	.	11%	.	.
Cc1ccc(-c2csc3ncnc(Sc4nnc(C5CC5)o4)c23)cc1	.	.	.	43%	.	.
COc1cc(C2CC(=O)NC(SCC(=O)NCc3ccccc3)=C2C#N)ccc1O (stereo not drawn)	.	.	.	-10%	.	.
COc1ccc(N2CCN(C(=O)C3CCC(Cn4c(=S)[nH]c5ccccc5c4=O)CC3)CC2)cc1 (stereo not drawn)	15µM*	23µM*	11%	-2%	-8	-2%
Cc1cccc(NS(=O)(=O)c2ccc(NC(=O)CN(c3cc([N+](=O)[O-])ccc3C)S(C)(=O)=O)cc2)c1	16µM*	?	?	?	?	?
CCOc1cc(C=O)cc(Br)c1OCc1cccc(C)c1	.	.	.	6%	.	.
Fc1ccccc1N=C1NN=C(c2ccccc2)CS1	?	?	13µM*	-2%	-90*	?
COC(=O)c1ccc(Nc2nc(-c3ccccc3Cl)nc3ccccc23)cc1	?	16µM*	.	?	.	.
Cc1ccccc1-c1cc(C(=O)N/N=C/c2cccnc2)c2ccccc2n1	?	?	-23%	0%	25	-29%
CN(CC(=O)Nc1ccc(N2CCOCC2)cc1)C(=O)CCc1cc(C(C)(C)C)c(O)c(C(C)(C)C)c1	?	16µM*	-17%	-11%	-1	-19%
Cc1nc(Sc2cccc(C(F)(F)F)c2)c2c(-c3cccs3)csc2n1	.	.	.	9%	.	.
Cc1ccc2c(c1)NC(c1cccnc1)=NC(c1ccc(F)cc1)=N2	?	5.8µM*	.	4%	.	.
COCc1cc(=O)[nH]c(SCCS(=O)(=O)c2ccc(C)cc2)n1	25%	-7%	-3%	0%	-12	-6%
Cc1ccc(Nc2c([N+](=O)[O-])ccc3c2=NC2(CCCCC2)N=3)cc1	16µM*	23µM*	11%	10%	28	3%
COc1ccccc1NC(C)=O	-1%	-2%	7%	11%	31	9%
Cc1occc1-c1nnc(SCC(=O)Nc2ccccc2)n1Cc1ccccc1	-20%	?	-12%	-9%	-10	0%
Cc1ccc(N=C2CCCN2Cc2ccccc2)c(C#N)c1	?	21µM*	2%	4%[57.4 µM]	-4	6%
Fc1ccccc1/C=N/NC(=S)Nc1ccc(Cl)cc1Cl	2.3µM*	1.8µM*	5.2µM*	1%	43	3.3µM*
CC(=O)Nc1ccc(C(=O)Nc2ccc(S(=O)(=O)N3CCOCC3)cc2)cc1	-3%	9%	-1%	-2%	3	3%
Cc1c(-c2ccc(Cl)cc2)c(=O)oc2c(CN3CCOCC3)c(O)ccc12	?	21µM*	.	?	.	.
CCC1(CC)Cc2ccccc2-c2nc(CN(C)C)[nH]c(=O)c21	?	16µM*	?	119%	-3	-15%
COc1ccc(-c2cc3n(n2)CC(C)(C(=O)NCc2ccccc2)N(Cc2ccco2)C3=O)cc1 (stereo not drawn)	.	.	.	0%	.	.
Cc1ccc(NC(=O)c2nn(C)c(=O)c3ccccc23)cc1Cl	.	.	.	8%	.	.
SMILES	DT40 TDP1 CPT	DT40 TDP1 no CPT	HT1080-NT tox	ALOX12 inh	IL-1B inflam inh	HT1080 IDH1KD tx
Cn1cccc1C(=O)N1CCC2(CC1)CCN(C(c1ccccc1)c1ccccc1)CC2	?	15µM*	.	4%[57.4 µM]	.	.
COc1ccc(-c2nc3c(-c4ccc(F)cc4)cnn3cc2C)cc1F	23µM*	15µM*	1%	0%	4	-3%
Cc1ccc(-c2onc(C)c2C)cc1S(=O)(=O)N1CCOc2ccc(Cl)cc21	?	15µM*	.	2%	.	.
CNC(=O)COC(=O)c1cc(-c2cccs2)nc2ccccc12	.	.	.	-48%	.	.
O=C(C[n+]1ccc2ccccc2c1)c1ccc(NC(=O)c2ccccc2)cc1	5.8µM*	7.3µM*	-13%	-19%	?	-17%
N#Cc1c(N)n[nH]c1CCCNC(=O)c1cn(-c2ccccc2)nc1-c1cccnc1	.	.	.	36%	.	.
CCc1sc(Nc2cccc(C)c2C)nc1-c1cc2cccc(OC)c2oc1=O	?	21µM*	.	-18%	.	.
COc1cc(C(=O)NCC(c2cccs2)N2CCOCC2)cc(OC)c1OC (stereo not drawn)	-10%	-26%	-2%	-1%	9	9%
CC(=O)c1cc(CC(=O)N2CCc3c([nH]c4ccccc34)C2c2ccccn2)cs1 (stereo not drawn)	?	?	-6%	-35%	-4	-2%
O=C(CNC(=O)c1ccccc1Cl)NCCN1CCc2ccccc2C1	.	.	.	-28%	.	.
CCN(C(=O)COc1ccc(C(C)=O)cc1)c1cccc2ccccc12	15µM*	?	-14%	1%	?	-1%
O=C(CC1CCCC1)N1CC[C@@H]2COCCN(Cc3ccccc3)[C@@H]2C1	.	.	.	3%	.	.
Cc1[nH]nc(N=CC2=C(O)CC(C)(C)CC2=O)c1-c1ccc(Cl)cc1	12µM*	12µM*	4%	14%	-7	1%
CCOC(=O)c1cnc(-n2nc(C)cc2C)nc1N(CC)CC	23µM*	16µM*	?	?	-5	1.6µM*
